Consider 3 compounds from PubChem BioAssay (EPA / NIEHS).

Structures are written as SMILES. Records with an inconclusive call do not appear. Calls of active or inactive are those of the source. Rule for the calls: active = hit-call score of the fitted dose curve at least 0.9, where 1 is the maximum; inconclusive = response in the unintended direction; inactive = score below 0.9.

The nature of this assay: Tanguay_ZF_120hpf_NC_legacy: (Legacy) Oregon State University Tanguay Lab 120 Hour Post-fertilization zebrafish Assay for Notochord and Tail Malformation (AID 2283656). In a few lines: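 Dechorionated Tropical 5D wild-type zebrafish embryos, one per well from 6 hpf, statically exposed to 120 hpf at 28C in 0.64% DMSO final. Notochord distortion scored present/absent by brightfield; dead embryos excluded.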
For `COC(=O)CCCC(=O)OC`, the compound was called inactive. For `CC1(C)C(=O)NC(=O)N1CO`, the result was inactive. Under `CCCCCCCCCCCCCCOS(=O)(=O)O` stands “inactive”.
